An excerpt weighted towards active compounds, which were near 4.7% of everything screened.
ATG4B inh – ATG4B protease inhibitors, primary screen, biochemical, fluorescence, uHTS; ATG4B cleavage of LC3-PLA2, NBD-HPC fluorescence, 1 h; AID 504462, 2011; inhibition, % at 8.33 µM; Cysteine protease ATG4B (Homo sapiens), Q9Y4P1; 340,000 compounds, 0.51% hits; in the data active means inhibition above about 40%
Target sequence (Q9Y4P1 whole entry, looked up): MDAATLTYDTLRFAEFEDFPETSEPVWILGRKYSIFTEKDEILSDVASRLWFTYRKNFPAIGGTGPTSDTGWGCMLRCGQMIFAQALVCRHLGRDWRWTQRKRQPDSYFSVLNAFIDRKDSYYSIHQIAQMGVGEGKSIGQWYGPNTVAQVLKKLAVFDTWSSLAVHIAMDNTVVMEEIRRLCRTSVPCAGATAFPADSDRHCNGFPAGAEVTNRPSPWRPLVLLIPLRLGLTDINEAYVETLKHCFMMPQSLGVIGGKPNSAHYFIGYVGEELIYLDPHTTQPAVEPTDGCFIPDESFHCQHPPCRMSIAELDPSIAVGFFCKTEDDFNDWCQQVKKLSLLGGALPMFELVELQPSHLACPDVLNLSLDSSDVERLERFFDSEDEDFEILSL
PfHsp90 yeast 2 – growth inhibition of PfHsp90-expressing yeast, primary screen, antimalarial PfHsp90 inhibitor project, S. cerevisiae, BacTiter-Glo luminescence, single point, set 2; inhibition, % at 9.4 µM; BacTiter-Glo ATP, 48 h; yeast lacking PDR1 and PDR3 efflux regulators; 310,000 compounds, 0.32% hits;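 active means every replicate shows inhibition above about 80%, whatever the replicate mean, limit read from the data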
TIM10 inh – growth inhibitors of isogenic TIM10 control yeast, primary screen, counter-screen for tim10-1 yeast inhibitor project, luminescence, uHTS; S. cerevisiae TIM10 strain growth, BacTiter-Glo luminescence, 24 h; inhibition, % at 10 µM; 330,000 compounds, 1.4% hits; AID 463195, 2010;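 active means inhibition of 40% or more at the single tested concentration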;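 further: wild-type TIM10 isogenic control strain grown at permissive 25 °C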
tim10-1 inh – growth inhibitors of tim10-1 mutant yeast, primary screen, luminescence, uHTS; S. cerevisiae tim10-1 ts strain growth, BacTiter-Glo, 24 h; inhibition, % at 20 µM; 330,000 compounds, 2.2% hits;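 active means inhibition of at least 40%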;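 further: mutant grown at 25 °C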
tim23-1 inh – growth inhibitors of tim23-1 mutant yeast, primary screen, luminescence, uHTS | S. cerevisiae tim23-1 growth, BacTiter-Glo luminescence, 24 h | 330,000 compounds, 1.3% hits | inhibition, % at 20 µM;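 active means growth inhibition of the mutant yeast at or above 50%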;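 further: temperature-sensitive mutant grown at 25 °C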
SKKanGAS inh – S. pyogenes SKKanGAS growth inhibitors in kanamycin, primary screen, streptokinase expression inhibitor project, SKKanGAS strain, BacTiter-Glo luminescence; 6 h; inhibition, % at 7.5 µM; 300,000 compounds, 1.3% hits; AID 1662, 2009;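 active means mean replicate score, as percent of positive control median, at least 50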;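 further: strain carries kanamycin resistance gene driven by streptokinase promoter and grows in 40 µg/ml kanamycin; loss of luminescence reflects streptokinase promoter inhibition or plain growth inhibition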
Of the large screens only hits and unclear results are named; the others gave an inactive call.

COc1c(O)ccc(/C=C(\C#N)c2nc3ccccc3[nH]2)c1[N+](=O)[O-]	SKKanGAS inh 54.6
O=C(NC(NC(=S)Nc1c(Cl)cc(Cl)cc1Cl)C(Cl)(Cl)Cl)OCc1ccccc1 (stereo not given)	SKKanGAS inh 86 (no result: PfHsp90 yeast 2)
CCCCn1c(NS(=O)(=O)c2ccccc2)c(S(=O)(=O)c2ccc(C)cc2)c2nc3ccccc3nc21	ATG4B inh 75, SKKanGAS inh 73 (no result: TIM10 inh, tim10-1 inh, tim23-1 inh)
Cc1ccc(N2C(=O)C3C4C=CC(CNC(=S)N5CCN(c6ccccn6)CC5)(O4)C3C2=O)cc1 (stereo not given)	PfHsp90 yeast 2 104
CC(C)(C)OC(=O)N1CCCC1C(=O)NCCc1ccccc1 (stereo not given)	none
CC(C)=CC(=O)Nc1ccc(S(=O)(=O)Nc2ccccn2)cc1	none
CC(C)(C)c1ccc(C(=O)NC(=S)NNC(=O)c2cccs2)cc1	SKKanGAS inh 104 (no result: TIM10 inh, tim10-1 inh, tim23-1 inh)
CC(C)Nc1ncnc2c1cnn2Cc1ccccc1Cl	none
CCOc1ccc(C(=O)Nc2cc3c(cc2N2CCCC2)n(CC)c(=O)n3CC)cc1OCC	none
Cc1ccc(C(=O)NC(=S)Nc2ccc(-c3ccc(CO)o3)cc2)cc1	SKKanGAS inh 61
COc1ccc(S(=O)(=O)NCC2CCCN(C(=O)c3ccco3)C2)cc1 (stereo not given)	none
O=C(Nc1ccc(Cl)cc1)N[C@@H]1c2c(ccc3ccccc23)OC[C@@H]1CO	SKKanGAS inh 60.3
O=c1c2c(nc3c(-c4ccc(Cl)cc4)c[nH]n13)CCC2	SKKanGAS inh 66
COc1ccccc1C/C(N)=N/OC(=O)COc1ccc(C)cc1	none
CC(NC(=O)CSc1nc2sc3c(c2c(=O)n1-c1ccccc1)CCCC3)c1ccccc1 (stereo not given)	none
C[C@@H]1CC[C@]2(C(=O)O[C@@H]3O[C@H](CO)[C@@H](O)[C@H](O)[C@H]3O)CC[C@]3(C)C(=CCC4[C@@]5(C)CC[C@H](O[C@@H]6OC[C@H](O)[C@H](O[C@@H]7O[C@H](CO)[C@@H](O)[C@H](O)[C@H]7O)[C@H]6O)C(C)(C)C5CC[C@]43C)C2[C@]1(C)O (stereo not given in full)	none (no result: SKKanGAS inh)
N#CCCN1CCNCC1	none
CC1CCc2c(sc3nc(C4CC4)nc(N4CCN(C(=O)c5ccco5)CC4)c23)C1 (stereo not given)	SKKanGAS inh 57.7
O=C(Nc1ccccc1OC(F)F)c1cc2c(s1)CCC2	none
CC(C)C(=O)N1CCN(c2ccccc2NC(=O)c2cccc(Cl)c2)CC1	none
CC(C)CCN1CCN(Cc2cccs2)CC1CCO (stereo not given)	none
FC(F)(F)c1ccc(Oc2ccc3ccccc3c2Br)nc1	SKKanGAS inh 63
CC(Sc1nc2cc([N+](=O)[O-])ccc2n1-c1cccc(C(F)(F)F)c1)C(=O)NC(N)=O (stereo not given)	SKKanGAS inh 51
O=c1cc(-c2ccc([N+](=O)[O-])cc2)nc2cc(-c3ccc(F)cc3)[nH]n12	SKKanGAS inh 67.5
Cc1ccc(S(=O)(=O)N/N=C/c2c[nH]c3ccccc23)cc1	none
CCOC(=O)c1nn(-c2cccc(OC)c2)c2nc(Nc3ccccc3)cc(=O)n12	SKKanGAS inh 62.4
COc1ccc(O)c(C(=O)c2cc(SCC(=O)O)c3nc4sc5c(c4c(=O)n3c2)CCCC5)c1	SKKanGAS inh 52
CCC(=O)N1CCCc2cc(S(=O)(=O)N3CCN(c4ncccn4)CC3)ccc21	none
CSc1nc2ccc(NS(=O)(=O)c3ccc(CNC(C)=O)cc3)cc2s1	none (no result: SKKanGAS inh)
O=C1CSC(=S)N1/N=C/c1cc(Br)c(O)c(Br)c1	ATG4B inh 61.1 (no result: TIM10 inh, tim10-1 inh, tim23-1 inh)
O=S(=O)(Nc1ccc(Nc2ccccc2)cc1)c1ccc(F)cc1	none
COc1cc(/C=N/NC(=O)CSc2cc(C)c(Br)cc2C)ccc1O	none
CC(C)OCCCNC(=O)CCC(=O)NNc1nc2ccccc2c2nc(-c3ccccc3)nn12	none
O=C1CC(N(CCc2ccccc2)C(=S)Nc2ccccc2)C(=O)N1c1ccc(Br)cc1 (stereo not given)	SKKanGAS inh 69
CCOC(=O)N1CCN(C(=O)CCc2ccc(S(=O)(=O)NCCc3ccccc3)cc2)CC1	none
CC1CN(C(=O)Nc2cccc(C(F)(F)F)c2)CC(C)O1 (stereo not given)	none
CCCCCCCCCC(=O)NNC(=O)c1c(O)c2ccccc2n(CCC)c1=O	SKKanGAS inh 100.6
COc1cccc(NC(=O)COc2ccc3c(c2)CCC3)c1	none
COc1ccc(CCN2C(=O)C=CC2=O)cc1OC	PfHsp90 yeast 2 104.4 (no result: TIM10 inh, tim10-1 inh, tim23-1 inh, SKKanGAS inh)
COc1cnc(-c2ccccn2)nc1Oc1ccccc1	SKKanGAS inh 57.1
COc1cc(C(=O)NNC(=S)NC(=O)/C=C/c2ccccc2)cc(OC)c1OC	SKKanGAS inh 93
Cc1ccc(Cn2ccc(=O)c(OCc3c(Cl)cccc3Cl)c2C)cc1	SKKanGAS inh 70
C=CCc1cccc(/C=N/NC(=O)C(=O)Nc2ccc(C)cc2)c1O	SKKanGAS inh 70
Cc1cc(SCC(=O)N/N=C/c2ccc(O)c(O)c2O)c(C)cc1Br	SKKanGAS inh 69 (no result: PfHsp90 yeast 2)
O=C(O)C1CCN(S(=O)(=O)c2cccs2)CC1	none
Cc1cc(-n2c(C)cc(C(=O)CSc3nncn3C)c2C)no1	none (no result: SKKanGAS inh)
O=C(O)c1cccc2c1Cc1cc([N+](=O)[O-])ccc1-2	PfHsp90 yeast 2 115 (no result: TIM10 inh, tim10-1 inh, tim23-1 inh, SKKanGAS inh)
CC(C)Oc1ccc(S(=O)(=O)N2CCOCC2)cc1NC(=O)c1nn(C)c(=O)c2ccccc12	none (no result: TIM10 inh, tim10-1 inh, tim23-1 inh, SKKanGAS inh)
CC(=O)Nc1nnc(S(=O)(=O)N2CCN(c3ccc([N+](=O)[O-])cc3Cl)CC2)s1	SKKanGAS inh 55
O=c1c2ccccc2ncn1-c1ccccc1F	none
Cc1nn(-c2ccccc2)c(C)c1/C=N/NC(=O)c1cc(-c2ccc(Br)s2)[nH]n1	SKKanGAS inh 51 (no result: PfHsp90 yeast 2)
O=C(Nc1ccc(Cl)c(Cl)c1)c1ccc(Cn2cc(Cl)cn2)cc1	none (no result: PfHsp90 yeast 2, TIM10 inh, tim10-1 inh, tim23-1 inh)
Cc1ccc(N2C(=O)C3C4C=CC(CNC(=S)Nc5ccc(Cl)cc5)(O4)C3C2=O)cc1 (stereo not given)	PfHsp90 yeast 2 105
CC(C)c1ccc(N2C(=O)/C(=C/N(C)C)SC2=S)cc1	SKKanGAS inh 86.3
O=C(N/N=C/c1ccccc1)c1ccco1	none
Cc1cccc(C(=O)NC(=S)NNC(=O)c2cccs2)c1	SKKanGAS inh 51
O=C(NNC(=S)Nc1ccc(F)cc1F)c1ccco1	none
C/C(=N\Nc1nnc2c3ccccc3n(C)c2n1)c1ccc(C)o1	none
